Measurements as given in PubChem BioAssay AID1159580 (chemical genetic matrix, 2015).
Out of some 5,500 compounds screened, about 2,000 (36%) were called active. Not shown: some 18% with an inconclusive outcome. Rule as the data show it: active = normalized growth mostly below about 0.91 (no sharp cut-off); inconclusive = no clear call, values can overlap the other calls; inactive = mostly above about 0.92. Some of the results follow.

Assay: chemical genetic growth profiling, strain panel (AID 1159580);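 also: tested at 20 µM; growth read once vehicle control cultures reached saturation at 30 °C; 1 = growth at the plate median or of vehicle wells; lower values mean less growth of the strain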
Details: S. cerevisiae deletion strains, growth OD

Measured: normalized growth

O=c1cc(-c2ccc(O)c(O)c2)oc2cc(O)cc(O)c12
inactive: locus YAL040C, strain CLN3, stronger effect = lower value 1.02 | locus YCL061C, strain MRC1 (second series), stronger effect = lower value 0.989 | locus YDR150W, strain NUM1, stronger effect = lower value 0.964 | locus YDR363W, strain ESC2, stronger effect = lower value 1.02 | locus YER002W, strain NOP16, stronger effect = lower value 1.01 | locus YGR078C, strain PAC10, stronger effect = lower value 0.989 | locus YJR075W, strain HOC1, stronger effect = lower value 0.984 | locus YMR263W, strain SAP30, stronger effect = lower value 1 | locus YNL175C, strain NOP13, stronger effect = lower value 1.01 | locus YNL197C, strain WHI3, stronger effect = lower value 1.02 | locus YNL224C, strain SQS1, stronger effect = lower value 1.03 | locus YOR083W, strain WHI5 (second series), stronger effect = lower value 0.966 | locus YPL241C, strain CIN2, stronger effect = lower value 0.997
